# For some assays here: Results with a measured potency or affinity are listed apart. Activity calls are given as the source filed them.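 The calls were made as follows, unless noted: active = calcium signal cut by more than 3 SD below the full-agonist control yet still positive, in both repeats and the earlier primary screen; inactive = the rest.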
# Experiments:
# [1] = system: TRPC4 beta (transient receptor potential cation channel C4), mouse; experiment: activators of mouse TRPC4 channel, confirmation, cell-based, Fluo4 calcium, HEK293 TRPC4beta/mu-opioid, duplicates, 10 µM (AID 2426;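 active = fluorescence ratio normalized to control raised more than 50% in primary screen plus both repeat runs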); conditions: Fluo4 calcium fluorescence, at 10 µM; active compounds read high
# [2] = system: transient receptor potential cation channel C4 beta (TRPC4), mouse; experiment: activators of mouse TRPC4 channel, confirmation, cell-based, second round, Fluo4, HEK293 TRPC4beta/mu-opioid, 1 µM (AID 2461;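 active = primary screen active and over 50% activation in each of two duplicate runs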); conditions: Fluo4 calcium fluorescence, at 1 µM; active compounds read high
# [3] = system: TRPC4 (transient receptor potential cation channel C4 beta), mouse; experiment: positive allosteric modulators of mouse TRPC4, confirmation, cell-based, second round, Fluo-4, HEK293 TRPC4beta/mu-opioid, 1 µM (AID 2554;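 active = primary screen hit whose fluorescence ratio, in both repeats, exceeds the weak agonist control mean by 3 SD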); conditions: DAMGO EC20, Fluo-4 calcium flux, at 1 µM; active compounds read high
# [4] = system: TRPC4 beta (transient receptor potential cation channel C4), mouse; experiment: positive allosteric modulators of mouse TRPC4, confirmation, cell-based, Fluo-4, HEK293 TRPC4beta/mu-opioid (AID 2555;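 active = primary screen hit whose calcium fluorescence ratio, in both repeats, exceeds the weak agonist control mean by 3 SD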); conditions: DAMGO EC20, Fluo-4 calcium flux, at 10 µM; active compounds read high
# [5] = biological target: Short transient receptor potential channel 4 (Mus musculus) (UniProt Q9QUQ5); experiment: inhibitors of mouse TRPC4 channel, confirmation, cell-based, Fluo4, HEK293 TRPC4beta/mu-opioid (AID 2636); conditions: DAMGO, Fluo4 calcium flux, at 10 µM; active compounds read high
# Chain of Short transient receptor potential channel 4 (Mus musculus) (Q9QUQ5 whole entry, looked up): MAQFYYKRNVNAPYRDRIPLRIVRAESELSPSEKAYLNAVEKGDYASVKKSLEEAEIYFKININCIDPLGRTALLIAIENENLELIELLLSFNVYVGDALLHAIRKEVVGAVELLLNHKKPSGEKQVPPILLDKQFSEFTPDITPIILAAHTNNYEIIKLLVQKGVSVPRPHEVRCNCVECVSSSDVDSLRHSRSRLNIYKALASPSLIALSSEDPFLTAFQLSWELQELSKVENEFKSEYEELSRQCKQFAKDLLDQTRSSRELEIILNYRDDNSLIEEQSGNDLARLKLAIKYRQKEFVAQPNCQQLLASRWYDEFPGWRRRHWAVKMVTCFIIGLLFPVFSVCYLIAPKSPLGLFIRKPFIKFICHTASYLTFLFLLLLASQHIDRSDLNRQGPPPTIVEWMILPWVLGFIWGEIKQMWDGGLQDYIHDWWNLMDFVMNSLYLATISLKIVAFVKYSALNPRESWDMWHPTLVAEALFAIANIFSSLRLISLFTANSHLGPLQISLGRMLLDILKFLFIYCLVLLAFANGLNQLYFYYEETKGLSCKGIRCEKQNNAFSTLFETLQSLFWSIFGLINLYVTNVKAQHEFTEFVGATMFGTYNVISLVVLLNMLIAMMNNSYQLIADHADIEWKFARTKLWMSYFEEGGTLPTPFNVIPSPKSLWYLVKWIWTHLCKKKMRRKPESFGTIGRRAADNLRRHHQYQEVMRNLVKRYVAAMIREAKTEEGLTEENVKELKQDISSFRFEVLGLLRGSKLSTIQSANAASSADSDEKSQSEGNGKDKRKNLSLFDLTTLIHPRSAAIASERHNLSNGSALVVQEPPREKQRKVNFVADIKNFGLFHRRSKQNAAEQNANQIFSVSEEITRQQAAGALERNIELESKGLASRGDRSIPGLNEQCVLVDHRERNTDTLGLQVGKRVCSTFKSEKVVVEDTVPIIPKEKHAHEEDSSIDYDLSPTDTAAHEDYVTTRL
# [6] = biological target: Short transient receptor potential channel 4 (Mus musculus) (UniProt Q9QUQ5); experiment: inhibitors of mouse TRPC4 channel, confirmation, cell-based, second round, Fluo4, HEK293 TRPC4beta/mu-opioid, 1 µM (AID 2637;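 active = calcium signal ratio cut to more than 3 SD under the fully stimulated control mean yet still positive, in both repeats and the primary screen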); conditions: Fluo4 calcium flux, DAMGO, at 1 µM; active compounds read high
# [7] = biological target: Short transient receptor potential channel 4 (Mus musculus) (UniProt Q9QUQ5); experiment: mouse TRPC4 channel activators, dose response, cell-based, HEK293 TRPC4/mu-opioid, Fluo-4 calcium (AID 434937;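 active = primary screen activator hit with a dose response curve and TRPC4 channel activation at any tested dose; inactive = no activation, no dose response, or not a primary hit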)
# [8] = biological target: Short transient receptor potential channel 4 (Mus musculus) (UniProt Q9QUQ5); experiment: TRPC4 positive allosteric modulators, dose response, cell-based, HEK293 TRPC4/mu-opioid, Fluo-4 calcium, EC20 DAMGO (AID 434941;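 active = earlier screen potentiator hit that boosts the TRPC4 ion channel at some dose, with a dose response; inactive = no potentiation, no dose response, or not a prior hit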;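 also: calcium entry triggered by an EC20 dose of DAMGO at the co-expressed mu-opioid receptor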)
# [9] = biological target: Short transient receptor potential channel 4 (Mus musculus) (UniProt Q9QUQ5); experiment: mouse TRPC4 channel inhibitors, dose response, cell-based, HEK293 TRPC4/mu-opioid, Fluo-4 calcium (AID 434942;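 active = primary screen inhibitor hit that blocks the TRPC4 channel at some tested dose, yielding a dose curve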)
# [10] = biological target: Short transient receptor potential channel 6 (Mus musculus) (UniProt Q61143); experiment: inhibition of mouse TRPC6 channel, confirmation, selectivity assay for TRPC4 inhibitor project, cell-based, HEK293, membrane potential dye, duplicate (AID 434948;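 active = active in primary screen and both duplicates, each dropping signal beyond three positive-control SD with fluorescence still positive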); conditions: HEK293 TRPC6, membrane potential dye fluorescence, at 10 µM, stimulated with maximal-effect acetylcholine; active compounds read high
# Chain of Short transient receptor potential channel 6 (Mus musculus) (Q61143 whole entry, looked up): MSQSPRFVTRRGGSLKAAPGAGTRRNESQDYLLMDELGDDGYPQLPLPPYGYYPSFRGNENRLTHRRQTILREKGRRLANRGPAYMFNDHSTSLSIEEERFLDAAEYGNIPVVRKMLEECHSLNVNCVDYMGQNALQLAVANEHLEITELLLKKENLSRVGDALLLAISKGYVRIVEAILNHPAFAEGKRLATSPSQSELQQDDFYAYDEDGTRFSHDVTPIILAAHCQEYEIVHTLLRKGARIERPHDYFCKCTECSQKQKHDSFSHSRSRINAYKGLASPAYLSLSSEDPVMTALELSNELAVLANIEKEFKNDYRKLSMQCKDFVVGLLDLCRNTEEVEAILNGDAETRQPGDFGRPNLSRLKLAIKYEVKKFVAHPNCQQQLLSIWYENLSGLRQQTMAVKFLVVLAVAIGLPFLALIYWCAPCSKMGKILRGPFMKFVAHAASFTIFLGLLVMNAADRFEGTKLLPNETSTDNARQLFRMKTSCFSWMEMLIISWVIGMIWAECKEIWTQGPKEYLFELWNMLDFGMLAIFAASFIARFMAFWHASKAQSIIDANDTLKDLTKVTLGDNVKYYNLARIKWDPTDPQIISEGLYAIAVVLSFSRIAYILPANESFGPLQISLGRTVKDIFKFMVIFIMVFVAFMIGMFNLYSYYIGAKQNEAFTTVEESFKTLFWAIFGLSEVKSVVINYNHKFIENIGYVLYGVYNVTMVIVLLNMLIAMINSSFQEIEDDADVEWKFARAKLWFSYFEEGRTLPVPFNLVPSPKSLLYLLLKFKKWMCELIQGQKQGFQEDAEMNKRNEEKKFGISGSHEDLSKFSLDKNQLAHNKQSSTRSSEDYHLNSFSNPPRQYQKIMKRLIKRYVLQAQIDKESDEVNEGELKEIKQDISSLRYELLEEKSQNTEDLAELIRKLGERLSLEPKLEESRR
# [11] = biological target: Short transient receptor potential channel 6 (Mus musculus) (UniProt Q61143); experiment: activation of mouse TRPC6 channel, confirmation, selectivity assay for TRPC4 activator project, cell-based, HEK293, membrane potential dye, duplicate (AID 434950;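 active = membrane potential signal rise above negative control mean plus 3 SD in both duplicates, also active in the earlier TRPC4 screen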); conditions: HEK293 TRPC6, membrane potential fluorescence, at 10 µM; active compounds read high
# [12] = biological target: Short transient receptor potential channel 6 (Mus musculus) (UniProt Q61143); experiment: TRPC6 potentiation by TRPC4 potentiator hits, confirmation, selectivity assay for TRPC4 potentiator project, HEK293 cells, membrane potential dye, duplicate (AID 434952;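 active = compound raising the membrane signal above positive-control mean plus 3 SD in both repeats, and a primary screen hit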); conditions: HEK293 TRPC6, membrane potential dye fluorescence, at 10 µM, maximal acetylcholine added after compound; active compounds read high
# [13] = biological target: Short transient receptor potential channel 4 (Mus musculus) (UniProt Q9QUQ5); experiment: calcium flux activators in TRPC4/5HT1a cells, counter-screen for TRPC4 activator project, cell-based, second counter screen, HEK293 TRPC4/5HT1a, Fluo-4 (AID 434977;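 active = calcium signal rise above buffer-control mean plus 5 SD in both duplicates, and also a hit in the primary screen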); conditions: Fluo-4 calcium flux, at 10 µM; active compounds read high
# [14] = calcium flux inhibitors in TRPC4/5HT1a cells, confirmation, counter-screen for TRPC4 inhibitor project, cell-based, second counter screen, HEK293 TRPC4/5HT1a, Fluo-4 (AID 434978;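 active = primary screen active whose calcium signal fell more than 3 SD beyond the full-serotonin control mean in both duplicate plates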;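 as to outcome: serotonin given first at submaximal then at maximal dose after compound preincubation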); conditions: Fluo-4 calcium flux, at 10 µM, serotonin added to trigger calcium flux; active compounds read high
# [15] = system: TRPC4 (mouse), co-expressed with 5HT1a in HEK293; experiment: calcium flux potentiators in TRPC4/5HT1a cells, confirmation, counter-screen for TRPC4 potentiator project, cell-based, second counter screen, HEK293 TRPC4/5HT1a, Fluo-4 (AID 434979;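 active = signal rise over 3 SD above mean of control wells given weak agonist, in both repeats and first screen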); conditions: Fluo-4 calcium flux, at 10 µM, serotonin added at its EC20 dose; active compounds read high
# [16] = calcium flux activation in mu-opioid HEK293 cells, confirmation, counter-screen for TRPC4 activator project, cell-based, HEK293 mu-opioid receptor line (AID 449723;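 active = hit in primary screen, with calcium signal over 5 SD above buffer well mean in both duplicates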;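 also: counter screen cells carry the mu-opioid receptor alone and lack TRPC4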); conditions: Fluo-4 calcium fluorescence, at 10 µM; active compounds read high
# [17] = calcium flux enhancement in mu-opioid HEK293 cells, confirmation, counter-screen for TRPC4 allosteric potentiator project, cell-based, HEK293 mu-opioid receptor line (AID 449724;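 active = calcium signal rise more than 3 SD above the low-dose agonist control mean, in both duplicate plates and the primary screen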); conditions: Fluo-4 calcium flux, at 10 µM, compound added before EC20 DAMGO stimulus; active compounds read high
structure (smiles),measurement,setting,value
COc1ccc(/C=C2/SC(=S)N(NS(=O)(=O)c3ccc(C)cc3)C2=O)cc1,outcome,[1],inactive
same,outcome,[2],inactive
same,outcome,[3],inactive
same,outcome,[4],inactive
same,outcome,[5],inactive
same,outcome,[6],inactive
same,outcome,[7],inactive
same,outcome,[8],inactive
same,outcome,[9],inactive
same,outcome,[10],inactive
same,outcome,[11],inactive
same,outcome,[12],inactive
same,outcome,[13],inactive
same,outcome,[14],inactive
same,outcome,[15],inactive
same,outcome,[16],inactive
same,outcome,[17],inactive
Cc1ccc(CSc2nnc(-c3cccc(S(=O)(=O)N4CCOCC4)c3)n2C2CCCC2)cc1,outcome,[1],inactive
same,outcome,[2],inactive
same,outcome,[3],inactive
same,outcome,[4],inactive
same,outcome,[5],inactive
same,outcome,[6],inactive
same,outcome,[7],inactive
same,outcome,[8],inactive
same,outcome,[9],inactive
same,outcome,[10],inactive
same,outcome,[11],inactive
same,outcome,[12],inactive
same,outcome,[13],inactive
same,outcome,[14],inactive
same,outcome,[15],inactive
same,outcome,[16],inactive
same,outcome,[17],inactive
COc1cc(Cl)c(S(=O)(=O)N2CCN(Cc3ccc4c(c3)OCO4)CC2)cc1Cl,outcome,[1],inactive
same,outcome,[2],inactive
same,outcome,[3],inactive
same,potentiation,[4],10% (active)
same,outcome,[5],inactive
same,outcome,[6],inactive
same,outcome,[7],inactive
same,outcome,[8],inactive
same,outcome,[9],inactive
same,outcome,[10],inactive
same,outcome,[11],inactive
same,outcome,[12],inactive
same,outcome,[13],inactive
same,outcome,[14],inactive
same,potentiation,[15],16.8% (active)
same,outcome,[16],inactive
same,outcome,[17],inactive
O=C1CC2(CCN(S(=O)(=O)c3ccccc3)CC2)Oc2ccccc21,outcome,[1],inactive
same,outcome,[2],inactive
same,outcome,[3],inactive
same,potentiation,[4],52% (active)
same,outcome,[5],inactive
same,outcome,[6],inactive
same,outcome,[7],inactive
same,outcome,[8],inactive
same,outcome,[9],inactive
same,outcome,[10],inactive
same,outcome,[11],inactive
same,outcome,[12],inactive
same,outcome,[13],inactive
same,outcome,[14],inactive
same,potentiation,[15],28.7% (active)
same,outcome,[16],inactive
same,outcome,[17],inactive
CCC(=O)c1cc2c(C)cc(=O)oc2c(C)c1OC(=O)C(C)C,outcome,[1],inactive
same,outcome,[2],inactive
same,outcome,[3],inactive
same,outcome,[4],inactive
same,inhibition,[5],85% (active)
same,outcome,[6],inactive
same,outcome,[7],inactive
same,outcome,[8],inactive
same,outcome,[9],inactive
same,outcome,[10],inactive
same,outcome,[11],inactive
same,outcome,[12],inactive
same,outcome,[13],inactive
same,inhibition,[14],12.2% (active)
same,outcome,[15],inactive
same,outcome,[16],inactive
same,outcome,[17],inactive
CCCn1c(N2CCN(S(=O)(=O)Cc3ccccc3)CC2)nc2ccccc21,outcome,[1],inactive
same,outcome,[2],inactive
same,outcome,[3],inactive
same,potentiation,[4],11% (active)
same,outcome,[5],inactive
same,outcome,[6],inactive
same,outcome,[7],inactive
same,outcome,[8],inactive
same,outcome,[9],inactive
same,outcome,[10],inactive
same,outcome,[11],inactive
same,outcome,[12],inactive
same,outcome,[13],inactive
same,outcome,[14],inactive
same,potentiation,[15],22.3% (active)
same,outcome,[16],inactive
same,outcome,[17],inactive
O=[N+]([O-])c1cc(Cc2ccccc2)cc(C=Nc2ccc(N3CCOCC3)cc2)c1O,outcome,[1],inactive
same,outcome,[2],inactive
same,outcome,[3],inactive
same,outcome,[4],inactive
same,outcome,[5],inactive
same,outcome,[6],inactive
same,outcome,[7],inactive
same,outcome,[8],inactive
same,outcome,[9],inactive
same,outcome,[10],inactive
same,outcome,[11],inactive
same,outcome,[12],inactive
same,outcome,[13],inactive
same,outcome,[14],inactive
same,outcome,[15],inactive
same,outcome,[16],inactive
same,outcome,[17],inactive
